Data reported in PubChem BioAssay (EPA / NIEHS).
Calls of active or inactive are those of the source. How the source made its calls: active means hit-call score of the fitted dose curve at least 0.9, where 1 is the maximum; inactive means score below 0.9.

Each molecule was assayed on DNA damage-inducible transcript 3 (DDIT3), DDIT3 (gene 1649) (assay: LTEA_HepaRG_DDIT3: Life Technologies and Expression Analysis (LTEA) Assay for DNA damage-inducible transcript 3 (DDIT3) using HepaRG (AID 2283488)). Details: mRNA level, 48 h; actives raise or lower the signal.
Procedure: LTEA_HepaRG is a cell based, multiplexed-readout assay that uses HepaRG, a human liver cell line, with measurements taken at 48 hours after chemical dosing on a 96-well plate.LTEA_HepaRG_DDIT3 is one of 102 assay component(s) measured in the LTEA HepaRG cell culture assay. It is a marker of Oxidative Stress.Data from the assay component LTEA_HepaRG_DDIT3 was analyzed into 1 endpoint. This assay endpoint, LTEA_HepaRG_DDIT3, was analyzed with bidirectional fitting relative to DMSO as the negative control and baseline of activity. Using a type of inducible reporter, measures of mRNA induction for gain or loss-of-signal activity can be used to understand regulation of transcription factor activity. To generalize the intended target to other relatable targets, this assay endpoint is annotated to the dna binding intended target family, where the subfamily is basic leucine zipper.
A total of 1060 chemcials from the ToxCast library were tested in eight-point concentration-response experiments. Cell culture and cytotoxicity assays were conducted at Thermo Fisher Scientific's Custom Services facility (Madison, WI). A single lot of human HepaRG cells (Thermo Fisher Scientific, Frederick, MD) was used for the cell culture experiments. 96-well format collagen type I coated plates of human HepaRG cells were prepared using established methods. Briefly, cryopreserved HepaRG cells were thawed, plated at a density of approximately 100,000 cells/well in HepaRG Thaw, Plate, and General Purpose media (HPRG770, Thermo Fisher Scientific), and incubated for 48 hours. 0.5% DMSO was selected as vehicle control to balance the requisite need of DMSO in HepaRG cultures to maintain differentiation (for example, baseline metabolism, proportions of hepatocytes vs. cholangiocytes), while enabling further hepatic receptor pathway activation (for example, PXR and CAR) in response to chemical exposure. 48 hours after plating, the culture medium was replaced with HepaRG Serum-Free Incudtion Media. Cells were exposed to each test chemical in duplicate and maintained in CO2 incubators for another 48 hours. Chemical plates were thawed to room temperature and 200x concentrations of treatment groups were prepared. 8-point conentration-reponse curves were made with the highest exposure at 100 uM, followed by half-log dilutions, all in 0.5% DMSO. Each test plate contained variouse controls, induction positive controls (1mM phenobarbital), cytotoxicity positive controls ([…] aflatoxin B1), vehicle controls (0.5% DMSO), and total lysis controls (0.5% DMSO). Cell morphology images were taken using an Essen IncuCyte FLR automated microscope, with six 96-well plates imaged in about 24 minutes. Images were captured and exported and JPEG files. Spent culture media was transfered to black-well plates for the LDH assay, and remaining media was sorted at -80 C for later use. Cells were treated with RLT buffer and frozen until shipped for gene expression analysis. Total RNA was isolated from the cell suspension in 75 uL of Buffer RLT (Qiagen, Germantown, MD 20874) by Quintiles/Expression Analysis (Durham, NC) using a custom isolation procedure. Total RNA from each plate well was transferred to a preamplification plate. Fluidigm's 96.96 Dynamic ArrayTM (Fluidigm, Amsterdam, the Netherlands) technology was used for gene expression analyses by quantitative reverse transcription polymerase chain reaction (qRT-PCR, performed by Quintiles/Expression Analysis, Durham, NC)89. Standard TaqManTM Assays (Applied Biosystems/ThermoFisher Scientific, Foster City, CA) were used to assess the expression of 93 genes selected based on their selectivity and sensitivity to important hepatic receptors known to be modulated by environmental chemicals; importance in human hepatocyte functionality; and hepatotoxicity. […]

Q: For `CC(C)N1C(=O)c2ccccc2NS1(=O)=O`, which outcome is on record?
A: Its outcome is “inactive”.

Q: With `CN=C=S` as the molecule, how does the outcome read?
A: The outcome was “inactive”.

Q: `O=c1n(Cl)c(=O)n(Cl)c(=O)n1Cl` was tested. Which outcome did it give?
A: The outcome was “inactive”.

Q: With `CS(=O)(=O)c1cc(C(F)(F)F)ccc1C(=O)c1cnoc1C1CC1` as the molecule, how does the outcome read?
A: Its outcome is “inactive”.

Q: How did the outcome turn out when `CCOc1nc(F)cc2nc(S(=O)(=O)Nc3c(Cl)cccc3Cl)nn12` was run?
A: The outcome was “inactive”.

Q: With `CCNP(=S)(OC)O/C(C)=C/C(=O)OC(C)C` (stereo not given) as the molecule, how does the outcome read?
A: Its outcome is “inactive”.

Q: `CCN(CC)c1nc(C)cc(OP(=S)(OC)OC)n1` was tested. Which outcome did it give?
A: Its outcome is “inactive”.

Q: With `Cc1c(COC(=O)[C@@H]2[C@H](/C=C(\Cl)C(F)(F)F)C2(C)C)cccc1-c1ccccc1` as the molecule, how does the AC50 read?
A: The AC50 was 81.2 µM (active).

Q: `COC(=O)N(C(=O)N1CO[C@@]2(C(=O)OC)Cc3cc(Cl)ccc3C2=N1)c1ccc(OC(F)(F)F)cc1` was tested. Which outcome did it give?
A: Its outcome is “inactive”.

Q: With `CC1(C)C(C=C(Cl)Cl)C1C(=O)OC(C#N)c1cccc(Oc2ccccc2)c1` (stereo not given) as the molecule, how does the outcome read?
A: The outcome was “inactive”.

Q: With `COP(=S)(OC)SCn1nnc2ccccc2c1=O` as the molecule, how does the outcome read?
A: The outcome was “inactive”.

Q: With `CCCCOCN(C(=O)CCl)c1c(CC)cccc1CC` as the molecule, how does the outcome read?
A: The outcome was “inactive”.

Q: With `COC(=O)c1c(C(F)F)nc(C(F)(F)F)c(C2=NCCS2)c1CC(C)C` as the molecule, how does the outcome read?
A: The outcome was “inactive”.

Q: With `CCOC(=O)C(C)OC(=O)c1cc(Oc2ccc(C(F)(F)F)cc2Cl)ccc1[N+](=O)[O-]` (stereo not given) as the molecule, how does the outcome read?
A: Its outcome is “inactive”.

Q: For `COP(=S)(OC)Oc1ccc([N+](=O)[O-])c(C)c1`, which outcome is on record?
A: The outcome was “inactive”.

Q: Which outcome does the source give for `CC1(C)C(C(=O)OC(C#N)c2cccc(Oc3ccccc3)c2)C1(C)C` (stereo not given) here?
A: Its outcome is “inactive”.

Q: With `Cc1ccc(N=CN(C)C=Nc2ccc(C)cc2C)c(C)c1` as the molecule, how does the outcome read?
A: Its outcome is “inactive”.

Q: For `COc1cc(OC)nc(NC(=O)NS(=O)(=O)c2ncccc2OCC(F)(F)F)n1`, which outcome is on record?
A: The outcome was “inactive”.

Q: Which outcome does the source give for `Cc1cc(C)nc(Nc2ccccc2)n1` here?
A: Its outcome is “inactive”.

Q: How did the AC50 turn out when `CCNC(=O)NC(=O)C(C#N)=NOC` was run?
A: The AC50 was 11.6 µM (active).

Q: How did the outcome turn out when `Clc1cccc(C(Cl)(Cl)Cl)n1` was run?
A: The outcome was “inactive”.

Q: `Cn1c(-c2ccccc2)cc(-c2ccccc2)[n+]1C` was tested. Which AC50 did it give?
A: Its AC50 is 13.5 µM (active).

Q: Which AC50 does the source give for `CCOc1nc(C(Cl)(Cl)Cl)ns1` here?
A: Its AC50 is 1.61 µM (active).

Q: Which outcome does the source give for `O=C(O)c1c(Cl)ccc2cc(Cl)cnc12` here?
A: The outcome was “inactive”.

Q: `CO/N=C(/C1=NOCCO1)c1ccccc1Oc1ncnc(Oc2ccccc2Cl)c1F` was tested. Which AC50 did it give?
A: The AC50 was 25.1 µM (active).

Q: For `C=CCOC(=O)C(C)(C)OC(=O)c1cc(-n2c(=O)cc(C(F)(F)F)n(C)c2=O)ccc1Cl`, which outcome is on record?
A: The outcome was “inactive”.

Q: Which outcome does the source give for `C=C(C)CN(CC)c1c([N+](=O)[O-])cc(C(F)(F)F)cc1[N+](=O)[O-]` here?
A: Its outcome is “inactive”.

Q: For `CNC(=O)N(C)c1nnc(C(C)(C)C)s1`, which outcome is on record?
A: Its outcome is “inactive”.

Q: Which outcome does the source give for `N#Cc1c[nH]cc1-c1cccc2c1OC(F)(F)O2` here?
A: The outcome was “inactive”.

Q: For `CNC(=O)Oc1cccc2ccccc12`, which outcome is on record?
A: Its outcome is “inactive”.

Q: With `COc1ccc(-c2ccccc2)cc1NNC(=O)OC(C)C` as the molecule, how does the outcome read?
A: The outcome was “inactive”.

Q: Which outcome does the source give for `CC(C)=CC1C(C(=O)OCc2coc(Cc3ccccc3)c2)C1(C)C` (stereo not given) here?
A: Its outcome is “inactive”.

Q: How did the outcome turn out when `CCOP(=O)(OCC)Oc1nc(Cl)c(Cl)cc1Cl` was run?
A: The outcome was “inactive”.

Q: Which AC50 does the source give for `CCCCC(C#N)(Cn1cncn1)c1ccc(Cl)cc1` (stereo not given) here?
A: Its AC50 is 67.8 µM (active).

Q: Which outcome does the source give for `Cc1cnc(C2=NC(C)(C(C)C)C(=O)N2)c(C(=O)O)c1` (stereo not given) here?
A: The outcome was “inactive”.

Q: With `CSC(=O)c1c(C(F)F)nc(C(F)(F)F)c(C(=O)SC)c1CC(C)C` as the molecule, how does the outcome read?
A: The outcome was “inactive”.

Q: With `CCCN(CC)CC1COC2(CCC(C(C)(C)C)CC2)O1` (stereo not given) as the molecule, how does the outcome read?
A: The outcome was “inactive”.

Q: For `COc1cc(Cl)c(OC)cc1Cl`, which outcome is on record?
A: The outcome was “inactive”.

Q: How did the outcome turn out when `CN/C(=N\[N+](=O)[O-])NCc1cnc(Cl)s1` was run?
A: Its outcome is “inactive”.

Q: How did the outcome turn out when `COP(=O)(OC)O/C(C)=C/C(=O)N(C)C` was run?
A: The outcome was “inactive”.
